Columns and labels:
Test in all cases: log2 ratio of Biotin-Ahx-Ub-VS probe labelling (fragment/DMSO); higher = less target engagement (more negative = stronger competition), active = hit call of the paper (q ≤ 0.05, log2 ratio ≤ -1)
Settings in all cases: compound concentration: 200 uM; treatment time: 3 h
USP42 = molecular target: T1, USP42 (UniProt Q9H9J4)
T1 sequence (whole entry): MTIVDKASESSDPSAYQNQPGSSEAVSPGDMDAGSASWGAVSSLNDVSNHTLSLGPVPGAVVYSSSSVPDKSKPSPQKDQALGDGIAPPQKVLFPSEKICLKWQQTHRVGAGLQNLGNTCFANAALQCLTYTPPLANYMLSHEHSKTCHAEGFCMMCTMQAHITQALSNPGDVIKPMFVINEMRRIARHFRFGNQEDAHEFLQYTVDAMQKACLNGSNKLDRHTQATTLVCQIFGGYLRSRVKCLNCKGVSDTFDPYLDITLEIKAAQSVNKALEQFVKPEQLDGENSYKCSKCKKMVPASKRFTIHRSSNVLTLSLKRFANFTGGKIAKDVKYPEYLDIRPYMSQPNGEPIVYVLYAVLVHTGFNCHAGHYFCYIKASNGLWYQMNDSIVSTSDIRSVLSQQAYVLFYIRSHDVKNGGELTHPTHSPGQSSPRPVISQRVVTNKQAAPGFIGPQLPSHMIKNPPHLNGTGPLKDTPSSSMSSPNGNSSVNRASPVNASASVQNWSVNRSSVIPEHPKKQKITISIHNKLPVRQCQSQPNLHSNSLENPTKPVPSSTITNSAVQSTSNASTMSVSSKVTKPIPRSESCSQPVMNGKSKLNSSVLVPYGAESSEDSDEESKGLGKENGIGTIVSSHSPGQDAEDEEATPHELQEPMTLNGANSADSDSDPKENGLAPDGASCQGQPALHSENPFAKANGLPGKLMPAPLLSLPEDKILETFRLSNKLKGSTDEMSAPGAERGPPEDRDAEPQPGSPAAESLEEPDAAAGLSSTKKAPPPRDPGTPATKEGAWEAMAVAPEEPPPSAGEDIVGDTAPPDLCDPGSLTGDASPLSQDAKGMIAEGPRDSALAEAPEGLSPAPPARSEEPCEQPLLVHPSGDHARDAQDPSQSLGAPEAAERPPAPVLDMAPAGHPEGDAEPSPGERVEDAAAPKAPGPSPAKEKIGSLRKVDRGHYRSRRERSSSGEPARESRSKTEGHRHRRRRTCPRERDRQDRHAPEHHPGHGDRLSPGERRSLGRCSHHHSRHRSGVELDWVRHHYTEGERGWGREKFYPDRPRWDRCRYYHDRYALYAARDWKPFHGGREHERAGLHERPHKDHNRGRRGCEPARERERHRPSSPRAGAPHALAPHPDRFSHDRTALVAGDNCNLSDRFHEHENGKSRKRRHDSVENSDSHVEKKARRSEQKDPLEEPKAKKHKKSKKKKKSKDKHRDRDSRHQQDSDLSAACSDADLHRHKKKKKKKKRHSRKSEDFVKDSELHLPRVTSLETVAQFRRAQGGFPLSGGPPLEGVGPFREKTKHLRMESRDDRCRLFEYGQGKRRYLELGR
Summary of the method: (§1)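 HEK293T lysate in Tris/CHAPS/IGEPAL buffer with protease inhibitors (495 µg per sample) was given fragment at 200 µM or vehicle for 3 h, in triplicate. It then received Biotin-Ahx-Ub-VS at 0.5 µM final for 1 h. Labelled DUBs were NeutrAvidin-enriched, digested with LysC and trypsin, and run by diaPASEF LC-MS/MS. Values are average log2 fragment/vehicle ratios by unpaired t-test on global-median-normalised Spectronaut quantities of proteins with ≥2 unique peptides.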

USP46 = USP46 (UniProt P62068)
Summary of the method: as §1

USP47 = molecular target: T2, USP47 (UniProt Q96K76)
T2 sequence (whole entry): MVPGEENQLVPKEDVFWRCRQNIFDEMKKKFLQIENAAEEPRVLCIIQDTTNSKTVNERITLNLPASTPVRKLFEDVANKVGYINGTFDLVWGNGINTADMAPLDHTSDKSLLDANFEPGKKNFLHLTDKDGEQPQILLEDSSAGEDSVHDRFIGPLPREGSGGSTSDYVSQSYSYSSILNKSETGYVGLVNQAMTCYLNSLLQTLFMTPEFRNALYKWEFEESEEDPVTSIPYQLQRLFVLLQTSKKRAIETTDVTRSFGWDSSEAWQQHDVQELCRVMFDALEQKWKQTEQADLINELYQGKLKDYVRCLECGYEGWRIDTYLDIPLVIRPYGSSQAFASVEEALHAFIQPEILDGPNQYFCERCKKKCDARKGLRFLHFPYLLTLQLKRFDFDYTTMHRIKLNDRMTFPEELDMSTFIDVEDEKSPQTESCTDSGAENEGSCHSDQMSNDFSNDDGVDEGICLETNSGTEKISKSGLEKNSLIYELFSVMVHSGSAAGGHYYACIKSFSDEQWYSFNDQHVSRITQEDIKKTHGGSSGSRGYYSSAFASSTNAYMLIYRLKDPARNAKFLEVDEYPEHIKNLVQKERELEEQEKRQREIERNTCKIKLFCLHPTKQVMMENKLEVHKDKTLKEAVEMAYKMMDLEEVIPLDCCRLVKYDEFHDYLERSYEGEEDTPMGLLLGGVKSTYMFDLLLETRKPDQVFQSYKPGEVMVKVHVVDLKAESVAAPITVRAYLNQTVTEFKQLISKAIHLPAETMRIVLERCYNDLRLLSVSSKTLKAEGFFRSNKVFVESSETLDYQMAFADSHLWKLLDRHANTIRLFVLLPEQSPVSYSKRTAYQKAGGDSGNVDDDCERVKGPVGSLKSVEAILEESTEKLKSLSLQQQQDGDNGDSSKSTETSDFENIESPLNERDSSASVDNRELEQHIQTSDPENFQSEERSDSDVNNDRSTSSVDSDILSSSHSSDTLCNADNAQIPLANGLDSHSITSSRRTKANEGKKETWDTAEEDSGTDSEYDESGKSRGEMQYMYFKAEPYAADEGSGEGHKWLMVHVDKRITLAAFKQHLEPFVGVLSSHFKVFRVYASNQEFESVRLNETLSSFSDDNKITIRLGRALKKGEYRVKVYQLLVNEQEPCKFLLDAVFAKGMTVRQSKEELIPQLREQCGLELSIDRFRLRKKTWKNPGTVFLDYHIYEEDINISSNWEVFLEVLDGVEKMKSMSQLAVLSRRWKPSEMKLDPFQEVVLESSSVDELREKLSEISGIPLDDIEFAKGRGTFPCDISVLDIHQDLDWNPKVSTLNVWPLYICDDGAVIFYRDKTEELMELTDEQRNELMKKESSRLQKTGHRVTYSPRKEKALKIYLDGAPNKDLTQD
Summary of the method: as §1

USP48 = molecular target: T3, USP48 (UniProt Q86UV5)
T3 sequence (whole entry): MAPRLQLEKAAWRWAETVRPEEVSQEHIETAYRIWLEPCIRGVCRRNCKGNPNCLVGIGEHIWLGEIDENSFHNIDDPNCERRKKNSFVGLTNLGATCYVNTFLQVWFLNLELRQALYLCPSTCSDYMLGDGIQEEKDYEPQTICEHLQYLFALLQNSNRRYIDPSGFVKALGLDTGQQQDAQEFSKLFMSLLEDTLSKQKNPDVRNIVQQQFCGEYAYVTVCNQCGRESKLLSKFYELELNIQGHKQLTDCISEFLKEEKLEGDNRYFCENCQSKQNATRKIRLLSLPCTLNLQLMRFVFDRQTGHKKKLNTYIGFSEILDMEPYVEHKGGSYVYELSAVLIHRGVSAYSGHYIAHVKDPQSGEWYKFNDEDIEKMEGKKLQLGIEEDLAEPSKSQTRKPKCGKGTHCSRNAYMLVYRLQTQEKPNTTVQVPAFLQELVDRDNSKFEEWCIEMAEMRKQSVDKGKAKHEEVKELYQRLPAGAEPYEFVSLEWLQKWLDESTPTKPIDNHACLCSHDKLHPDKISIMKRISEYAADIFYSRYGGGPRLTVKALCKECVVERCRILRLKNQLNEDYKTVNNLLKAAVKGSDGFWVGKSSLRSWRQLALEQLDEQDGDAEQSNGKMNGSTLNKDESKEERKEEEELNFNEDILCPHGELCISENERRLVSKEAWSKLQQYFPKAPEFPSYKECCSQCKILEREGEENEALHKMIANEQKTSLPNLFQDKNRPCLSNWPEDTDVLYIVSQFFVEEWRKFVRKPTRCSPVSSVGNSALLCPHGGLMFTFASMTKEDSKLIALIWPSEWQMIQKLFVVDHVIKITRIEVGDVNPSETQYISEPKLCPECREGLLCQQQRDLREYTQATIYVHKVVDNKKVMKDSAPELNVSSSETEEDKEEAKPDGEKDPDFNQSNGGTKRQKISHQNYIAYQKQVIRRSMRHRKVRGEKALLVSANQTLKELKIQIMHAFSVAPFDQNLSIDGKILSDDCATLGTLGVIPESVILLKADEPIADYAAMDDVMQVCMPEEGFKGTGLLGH
Summary of the method: as §1

USP5 = molecular target: T4, USP5 (UniProt P45974)
T4 sequence (whole entry): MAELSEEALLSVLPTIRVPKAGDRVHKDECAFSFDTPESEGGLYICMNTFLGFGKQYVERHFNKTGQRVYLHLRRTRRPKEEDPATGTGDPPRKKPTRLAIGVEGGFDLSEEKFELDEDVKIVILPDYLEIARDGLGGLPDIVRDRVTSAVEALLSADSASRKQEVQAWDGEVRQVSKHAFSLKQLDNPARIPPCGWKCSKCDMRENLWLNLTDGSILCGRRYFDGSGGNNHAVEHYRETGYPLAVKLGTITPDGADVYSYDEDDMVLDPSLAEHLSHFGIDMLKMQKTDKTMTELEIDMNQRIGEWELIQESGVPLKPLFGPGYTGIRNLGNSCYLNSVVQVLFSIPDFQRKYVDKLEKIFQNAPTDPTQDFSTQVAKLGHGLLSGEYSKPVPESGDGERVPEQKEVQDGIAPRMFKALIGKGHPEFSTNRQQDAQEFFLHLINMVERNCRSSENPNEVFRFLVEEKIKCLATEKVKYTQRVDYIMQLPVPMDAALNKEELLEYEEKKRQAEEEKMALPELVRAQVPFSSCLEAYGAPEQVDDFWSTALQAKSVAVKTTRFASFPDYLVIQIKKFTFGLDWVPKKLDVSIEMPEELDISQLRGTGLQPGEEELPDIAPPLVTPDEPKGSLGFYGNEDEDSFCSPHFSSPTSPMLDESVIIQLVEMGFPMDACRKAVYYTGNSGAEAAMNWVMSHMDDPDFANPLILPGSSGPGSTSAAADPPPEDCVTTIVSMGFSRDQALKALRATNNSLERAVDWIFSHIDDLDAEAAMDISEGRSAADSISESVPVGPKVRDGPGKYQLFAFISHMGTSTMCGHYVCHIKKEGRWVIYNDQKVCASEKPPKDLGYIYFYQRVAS
Summary of the method: as §1

USP54 = USP54 (UniProt Q70EL1)
Summary of the method: as §1

USP7 = USP7 (UniProt Q93009)
Summary of the method: as §1

USP8 = molecular target: T5, USP8 (UniProt P40818)
T5 sequence (whole entry): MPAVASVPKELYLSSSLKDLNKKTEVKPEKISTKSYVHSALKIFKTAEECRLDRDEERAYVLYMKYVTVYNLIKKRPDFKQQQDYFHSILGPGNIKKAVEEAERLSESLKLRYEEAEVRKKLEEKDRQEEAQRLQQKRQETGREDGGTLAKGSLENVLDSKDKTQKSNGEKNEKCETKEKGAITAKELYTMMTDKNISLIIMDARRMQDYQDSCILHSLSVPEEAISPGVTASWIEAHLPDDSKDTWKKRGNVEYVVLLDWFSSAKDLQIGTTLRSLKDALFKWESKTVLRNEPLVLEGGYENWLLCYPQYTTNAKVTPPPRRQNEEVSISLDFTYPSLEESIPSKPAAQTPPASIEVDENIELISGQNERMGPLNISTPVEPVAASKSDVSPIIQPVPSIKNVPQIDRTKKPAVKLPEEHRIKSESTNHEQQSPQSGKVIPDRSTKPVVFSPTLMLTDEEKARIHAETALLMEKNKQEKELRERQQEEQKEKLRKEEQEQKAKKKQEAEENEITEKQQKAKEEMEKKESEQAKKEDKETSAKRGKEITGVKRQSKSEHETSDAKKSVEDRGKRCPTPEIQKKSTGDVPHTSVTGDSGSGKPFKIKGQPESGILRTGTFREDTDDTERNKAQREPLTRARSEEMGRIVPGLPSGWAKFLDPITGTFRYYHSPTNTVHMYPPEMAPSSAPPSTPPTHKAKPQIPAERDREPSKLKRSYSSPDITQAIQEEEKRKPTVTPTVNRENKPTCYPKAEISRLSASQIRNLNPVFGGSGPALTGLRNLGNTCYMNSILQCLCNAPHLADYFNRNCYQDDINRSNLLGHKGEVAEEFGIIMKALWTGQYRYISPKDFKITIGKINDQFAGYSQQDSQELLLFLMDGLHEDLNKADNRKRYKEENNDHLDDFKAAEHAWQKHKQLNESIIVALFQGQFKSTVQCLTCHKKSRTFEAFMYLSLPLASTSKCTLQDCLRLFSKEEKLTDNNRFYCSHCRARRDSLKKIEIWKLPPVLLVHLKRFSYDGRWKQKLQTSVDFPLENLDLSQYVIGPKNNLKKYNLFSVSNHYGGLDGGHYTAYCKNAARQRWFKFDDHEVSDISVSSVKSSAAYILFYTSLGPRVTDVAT
Summary of the method: as §1

Measured: log2 ratio of Biotin-Ahx-Ub-VS probe labelling

USP7, sequence (Q93009 whole entry, looked up): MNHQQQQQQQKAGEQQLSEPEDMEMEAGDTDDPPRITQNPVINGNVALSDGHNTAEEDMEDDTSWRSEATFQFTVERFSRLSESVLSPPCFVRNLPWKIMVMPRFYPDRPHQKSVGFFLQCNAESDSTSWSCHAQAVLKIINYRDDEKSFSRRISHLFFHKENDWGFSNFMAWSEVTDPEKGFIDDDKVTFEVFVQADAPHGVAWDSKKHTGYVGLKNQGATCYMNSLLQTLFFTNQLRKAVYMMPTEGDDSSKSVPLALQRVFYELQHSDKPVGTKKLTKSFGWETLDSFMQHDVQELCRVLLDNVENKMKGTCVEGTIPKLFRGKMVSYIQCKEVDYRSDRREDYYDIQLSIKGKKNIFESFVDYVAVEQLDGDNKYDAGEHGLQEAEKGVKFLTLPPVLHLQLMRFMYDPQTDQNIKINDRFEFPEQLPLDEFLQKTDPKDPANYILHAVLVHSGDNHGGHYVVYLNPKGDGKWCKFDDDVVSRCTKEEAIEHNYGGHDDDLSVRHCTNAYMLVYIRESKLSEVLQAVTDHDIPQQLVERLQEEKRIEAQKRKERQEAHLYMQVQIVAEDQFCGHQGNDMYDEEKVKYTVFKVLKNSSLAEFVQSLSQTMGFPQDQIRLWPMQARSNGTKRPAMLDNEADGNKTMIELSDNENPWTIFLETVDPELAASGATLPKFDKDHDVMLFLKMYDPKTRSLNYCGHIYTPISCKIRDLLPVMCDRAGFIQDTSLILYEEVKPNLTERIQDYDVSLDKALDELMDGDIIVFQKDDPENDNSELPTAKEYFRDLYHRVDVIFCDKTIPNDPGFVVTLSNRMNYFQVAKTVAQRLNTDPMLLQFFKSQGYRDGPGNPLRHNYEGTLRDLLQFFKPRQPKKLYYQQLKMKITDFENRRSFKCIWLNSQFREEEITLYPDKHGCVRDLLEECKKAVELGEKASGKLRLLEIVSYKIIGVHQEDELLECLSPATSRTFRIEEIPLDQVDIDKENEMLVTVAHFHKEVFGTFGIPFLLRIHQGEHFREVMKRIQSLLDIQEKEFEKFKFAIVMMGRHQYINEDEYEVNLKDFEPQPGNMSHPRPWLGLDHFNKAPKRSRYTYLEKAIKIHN
USP46, sequence (P62068 whole entry): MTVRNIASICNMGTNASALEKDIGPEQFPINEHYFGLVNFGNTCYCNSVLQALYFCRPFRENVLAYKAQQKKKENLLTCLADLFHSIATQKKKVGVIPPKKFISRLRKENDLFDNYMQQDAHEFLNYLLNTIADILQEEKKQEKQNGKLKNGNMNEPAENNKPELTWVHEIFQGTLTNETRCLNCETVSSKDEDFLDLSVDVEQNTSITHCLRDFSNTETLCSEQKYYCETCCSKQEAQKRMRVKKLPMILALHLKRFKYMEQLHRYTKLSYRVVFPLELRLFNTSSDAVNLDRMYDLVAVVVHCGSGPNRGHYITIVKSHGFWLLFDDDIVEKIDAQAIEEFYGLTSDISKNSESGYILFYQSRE
USP54, sequence (Q70EL1 whole entry): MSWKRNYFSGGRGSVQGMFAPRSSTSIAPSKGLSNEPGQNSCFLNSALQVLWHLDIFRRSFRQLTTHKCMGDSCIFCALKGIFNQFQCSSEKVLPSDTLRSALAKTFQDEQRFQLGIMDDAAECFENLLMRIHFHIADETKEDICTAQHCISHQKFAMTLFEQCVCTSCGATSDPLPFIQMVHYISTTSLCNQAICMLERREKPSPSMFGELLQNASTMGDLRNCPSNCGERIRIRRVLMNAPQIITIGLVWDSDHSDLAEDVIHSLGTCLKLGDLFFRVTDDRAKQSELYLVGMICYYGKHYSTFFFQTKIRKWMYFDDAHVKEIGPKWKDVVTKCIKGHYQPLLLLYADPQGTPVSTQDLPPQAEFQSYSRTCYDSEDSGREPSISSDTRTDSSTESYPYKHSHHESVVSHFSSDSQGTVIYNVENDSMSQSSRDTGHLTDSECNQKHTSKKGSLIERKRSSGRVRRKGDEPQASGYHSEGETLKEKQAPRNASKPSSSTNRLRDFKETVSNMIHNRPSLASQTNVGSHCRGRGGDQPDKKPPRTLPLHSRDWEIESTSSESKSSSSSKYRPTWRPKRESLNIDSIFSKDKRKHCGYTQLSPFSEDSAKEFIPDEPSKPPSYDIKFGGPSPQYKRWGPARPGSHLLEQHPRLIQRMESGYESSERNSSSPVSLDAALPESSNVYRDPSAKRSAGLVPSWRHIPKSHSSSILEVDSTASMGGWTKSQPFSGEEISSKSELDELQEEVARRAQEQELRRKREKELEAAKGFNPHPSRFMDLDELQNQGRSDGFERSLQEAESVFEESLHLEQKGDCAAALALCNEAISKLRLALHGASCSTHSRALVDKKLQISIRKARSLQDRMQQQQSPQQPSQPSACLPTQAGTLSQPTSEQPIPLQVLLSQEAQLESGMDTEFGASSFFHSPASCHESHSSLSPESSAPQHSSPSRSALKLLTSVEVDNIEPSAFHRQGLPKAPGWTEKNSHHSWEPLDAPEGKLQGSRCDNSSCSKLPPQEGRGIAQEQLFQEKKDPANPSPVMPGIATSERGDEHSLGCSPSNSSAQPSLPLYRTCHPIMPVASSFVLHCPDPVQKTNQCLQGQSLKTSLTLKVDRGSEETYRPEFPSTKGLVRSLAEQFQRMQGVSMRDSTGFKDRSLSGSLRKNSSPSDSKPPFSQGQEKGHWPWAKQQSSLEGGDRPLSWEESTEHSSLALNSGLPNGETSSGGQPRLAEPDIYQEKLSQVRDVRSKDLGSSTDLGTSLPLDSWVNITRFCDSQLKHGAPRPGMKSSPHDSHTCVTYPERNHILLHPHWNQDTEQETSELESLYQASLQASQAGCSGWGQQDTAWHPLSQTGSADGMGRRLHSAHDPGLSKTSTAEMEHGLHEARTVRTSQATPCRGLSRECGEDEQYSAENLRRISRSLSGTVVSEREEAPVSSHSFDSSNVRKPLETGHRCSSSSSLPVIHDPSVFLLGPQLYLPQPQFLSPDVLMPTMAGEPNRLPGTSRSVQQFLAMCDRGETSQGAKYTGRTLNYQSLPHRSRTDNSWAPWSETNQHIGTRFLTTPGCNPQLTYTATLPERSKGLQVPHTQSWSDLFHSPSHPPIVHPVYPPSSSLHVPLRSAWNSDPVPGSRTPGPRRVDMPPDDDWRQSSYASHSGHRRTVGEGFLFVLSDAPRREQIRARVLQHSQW

O=C(CCl)N1CCCC2CCCCC21 (stereo not drawn)
inactive: USP42 0.484 | USP46 -0.132 | USP47 -0.696 | USP48 -0.516 | USP5 0.0316 | USP54 0.268 | USP7 -0.486 | USP8 -0.0438

From the supplement of paper PMC11732987, “Enantioselective OTUD7B fragment discovery through chemoproteomics screening and high-throughput optimisation” (Communications Chemistry, 2025)
